Assay outcomes (PubChem)
This is a sample that favours compounds with a hit; in the whole collection about 11% have one here.
VDR inhibitor – blocks the human vitamin D receptor; actives 0.93% (n = 400,000); AID 504847; P11473; VDR-SRC2-3 peptide fluorescence polarization, 2 h; Potency, µM, for the others: max response, negative = inhibition, most hits filed as inhibitors; note: % is set by controls: 0 for no effect and ±100 for the full control effect
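Two reagent solutions held at 4 deg C in the dark were dispensed, compounds pinned at 23 nl, and the mixture incubated 2 h at room temperature. Read-out: fluorescence polarization of VDR–SRC2-3 peptide binding.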
G9a inh – blocks human histone lysine methyltransferase G9a; G9a H3K9 monomethylation, AlphaScreen, 2 h; Potency, µM (titrated, usually from 102 µM), without a hit: at the highest dose activity, negative = inhibition, hits mostly inhibitors; actives 8.8% (n = 350,000); AID 504332; note: % is set by controls: 0 for no effect and ±100 for the full control effect; nearly all actives have a fitted effect of over 75% in size
Target sequence (Q96KQ7 913-1193 limits assumed): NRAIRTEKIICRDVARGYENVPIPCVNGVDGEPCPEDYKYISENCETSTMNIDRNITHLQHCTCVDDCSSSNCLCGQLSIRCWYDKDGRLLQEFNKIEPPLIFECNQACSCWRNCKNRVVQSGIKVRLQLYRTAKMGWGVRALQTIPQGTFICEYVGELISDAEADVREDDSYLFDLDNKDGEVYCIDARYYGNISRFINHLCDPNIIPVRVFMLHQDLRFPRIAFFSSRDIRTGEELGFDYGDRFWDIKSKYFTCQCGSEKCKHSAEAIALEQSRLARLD
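G9a (20 nM) was preincubated 15 min with compound, then reacted 2 h at room temperature with 500 nM biotin-H3K9 peptide and 20 µM SAM. Monomethyl-H3K9 detected by AlphaScreen using anti-H3K9me1 antibody.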
PLK1 PBD block – blocks phosphopeptide binding to human PLK1 polo-box domain. P53350. Plk1 PBD binding of FITC phosphopeptide, fluorescence polarization. Potency, µM, for inactives: max response, negative = inhibition, actives largely listed as inhibitors. actives 2.8% (n = 360,000); note: series mostly up to about 57 µM; % is set by controls: 0 for no effect and ±100 for the full control effect; nearly all actives have a fitted effect of over 65% in size
BAZ2B inh – BAZ2B (human) inhibition; AID 504333; Potency, µM (titrated, usually from 114 µM), inactives show at the top dose activity change, negative = inhibition, usual class: inhibitors; AlphaScreen BAZ2B-H3K14Ac peptide displacement; Q9UIF8; actives 4.4% (n = 360,000); note: % is set by controls: 0 for no effect and ±100 for the full control effect; nearly all actives have a fitted effect of over 60% in size
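Compounds, titrated to a top concentration of 110 uM, were incubated 30 min at room temperature with preformed BAZ2B/acetyl-K14 H3 peptide complex (50 nM each). Proximity signal was measured by AlphaScreen after 20 min with beads.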
HP1b chromo inh – HP1-beta chromodomain-methylated histone interaction inhibition. P83916. Potency, µM (series often up to 114 µM), for the others: at the highest dose activity change, negative = inhibition, actives largely listed as inhibitors. AlphaScreen HP1-beta / biotin-H3K9me3 peptide binding. actives 0.56% (n = 390,000); note: nearly all actives have a fitted effect of over 70% in size
Target sequence (P83916 whole entry, looked up): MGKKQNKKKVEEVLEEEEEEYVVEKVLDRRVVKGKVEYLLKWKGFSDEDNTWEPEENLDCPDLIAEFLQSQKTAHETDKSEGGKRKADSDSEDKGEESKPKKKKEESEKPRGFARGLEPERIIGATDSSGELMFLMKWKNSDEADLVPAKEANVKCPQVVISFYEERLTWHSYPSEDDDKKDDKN
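Compound inhibition of the preformed complex between 50 nM HP1-beta and 50 nM biotinylated H3K9me3 peptide was read by AlphaScreen. Buffer was PBS pH 7.4 with 0.01% Tween-20. Incubations ran 30 min at room temperature, with 10 ug/mL donor/acceptor beads.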
JMJD2A Tudor – inhibitors of human JMJD2A Tudor domain; AlphaScreen JMJD2A-Tudor / H3K4me3 peptide binding; Potency, µM (series often up to 114 µM), without a hit: at the top dose activity change, negative = inhibition, usual class: inhibitors; actives 4.4% (n = 390,000); AID 504339; note: % is set by controls: 0 for no effect and ±100 for the full control effect; nearly all actives have a fitted effect of over 50% in size
* marks the source's active call; other numbers are inactive results; ? = inconclusive; . = not tested or not shown; [ ] = another dose, or the depositor's remark. Calls come from the whole dose curve; as a rule, active = well fitted curve in the direction sought with a large enough effect; inconclusive = small, poorly fitted or top-dose-only effect, or another doubt; inactive = no such curve, though single readings can be large; an effect the other way counts as inactive or inconclusive. Potency is the fitted concentration of half-maximal effect.

SMILES	VDR inhibitor	G9a inh	PLK1 PBD block	BAZ2B inh	HP1b chromo inh	JMJD2A Tudor
COc1cccc(C2/C(=C(\O)c3c(C)nc4c(C)cccn34)C(=O)C(=O)N2CCCN(C)C)c1 (stereo not drawn)	.	50µM*	.	-6%	.	.
COc1cccc(NC2=Nc3cccc4cccc2c34)c1	-1%	?	13%	40µM*	-36%	45µM*
CN(C)c1cccc(CNC(=O)c2ccc3nc([C@@H]4O[C@H](CO)[C@H](O)[C@H](O)[C@H]4O)[nH]c3c2)c1	.	.	0%	.	.	.
COc1ccc(/C=C2\N=C(C(C)(C)C)OC2=O)c(OC)c1	11%	-11%[59 µM]	2%	-15%	18%[57 µM]	-26%
O=C1ON=C(c2ccccc2)/C1=C/c1cccnc1	-7%	45µM*	-23%	-11%	21%	-6%
O=C1C=C(N(CCO)Cc2ccccc2)c2ccccc2C1=O	?	50µM*	-26%	?	?	-35%
CSc1nsc(SC)c1C(=O)Nc1ccc(C)cc1	6%	25µM*	-7%	?	23%	-12%
CC1=Nn2c(nnc2-c2ccco2)SC1	1%	8%[0.501 µM]	-15%	-29%	19%	-14%
COc1cc(CNc2ccc3[nH]c(=O)[nH]c3c2)cc(Cl)c1OCc1ccccc1F	6%	-28%[59 µM]	.	-16%	3%	-28%
COc1ccc(C2C=C3CNS(=O)(=O)C3CC2OC(=O)c2cccs2)cc1 (stereo not drawn)	-4%	.	.	.	22%	-30%
O=c1c2cn(Cc3ccccc3)c3ccccc3c-2nn1Cc1ccc(F)cc1Cl	10%	6%	-2%	2%	10%	-1%
NCCCN(Cc1ccc(Cl)cc1)c1ccc(Br)cn1	-20%	.	.	.	20%	-15%
Cc1ccccc1OCC(=O)NNC(=O)c1ccoc1C	-10%	?	-5%	9%	12%	-8%
CCc1ccc(CN2CCN(c3ncccn3)CC2)cc1	-22%	6%[0.501 µM]	2%	50µM*	-21%	20µM*
Cc1cc(C)c2c(CN3CCCC3)cc(=O)oc2c1	.	.	-16%	.	.	.
CCCCCCCCOc1ccc(C2OC34CCCCC3C(C#N)(C#N)C2(C#N)C(=N)O4)cc1 (stereo not drawn)	1%	?	24µM*	86%	191%	-5%[11.4 µM]
CCc1ccc2[nH]c(C(=O)Nc3ccc(F)cc3Br)cc2c1	8%	45µM*	-5%	-18%	9%	-27%
Cc1nc(-c2ccc(S(=O)(=O)N3CCCN(CCc4ccccc4)CC3)s2)cs1	10%	50µM*	3%	56µM*	-8%	?
N#CC(Cc1ccc(O)c(O)c1)C(=O)N1CCc2ccccc21 (stereo not drawn)	.	7.1µM*	.	.	.	.
COc1ccccc1-n1cnc2cc(NCc3cccs3)ccc21	-14%	?	2%	45µM*	?	45µM*
CC(C)c1ccc(/C=N/NC(=O)c2cccc(S(=O)(=O)N3CCOCC3)c2)cc1	-8%	11%	-3%	.	9%	-13%
COc1cc2nc(NC(=O)c3ccc(F)cc3Cl)sc(=O)c2cc1OC	13%	35µM*	?	-31%	-1%	-7%
COc1ccc(-c2csc(C(C)(O)c3ccc(F)c(F)c3)n2)cn1 (stereo not drawn)	.	.	0%	.	.	.
O=S(=O)(c1ccc2ccccc2c1)n1cnc2ccccc21	20%	21%[59 µM]	-6%	5%	10%	-9%
CC(Cc1c[nH]c2ccccc12)NC(N)=O (stereo not drawn)	2%	7%	-8%	10%	31%	-18%
Cc1c(-c2ccccc2)sc(N)c1C(=O)N1CCOCC1	-4%	4µM*	24µM*	-28%	?	2%[11.4 µM]
